Growth inhibition data for 20 compounds are collected here from PubChem BioAssay (NCI).

SMILES strings stand for the structures. This is part of a sample that, as a whole, favours compounds with a hit. Of some 79,000 tested, about 15% had one in any assay. A number with no mark means an inactive call. Calls of active or inactive are those of the source. Cut-off read from the data, not from the text of the source: active = growth inhibition above about 70%; inactive = the rest.

The nature of experiment [1]: NCI Yeast Anticancer Drug Screen. Data for the rad50 strain (AID 155).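 Note: 0% = growth of vehicle-only cultures of the same strain.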 The following applies: S. cerevisiae rad50 strain growth inhibition, stronger effect = higher value; at 50.0 µM unless noted. In a few lines:
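Compounds were tested on a yeast strain with an engineered DNA damage repair alteration; the reported value is growth inhibition normalised to vehicle treatment.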

Experiment [2] in a line: NCI Yeast Anticancer Drug Screen. Data for the mec2-1 strain (AID 157). Conditions: S. cerevisiae mec2-1 strain, stronger effect = higher value; at 50.0 µM unless noted. The method, boiled down: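 Each compound was tested on mec2-1 yeast, a strain altered in DNA damage repair or cell cycle control. Growth inhibition is reported relative to vehicle.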
Experiment [3] in a line: NCI Yeast Anticancer Drug Screen. Data for the sgs1 mgt1 strain (AID 161).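 Note: 0% = growth of cultures given vehicle only.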 Conditions: S. cerevisiae sgs1 mgt1 strain, stronger effect = higher value; at 50.0 µM unless noted. The method, boiled down: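 Read-out: growth inhibition vs vehicle controls. Cells: mutant yeast strain deficient in DNA damage repair.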
A short description of experiment [4]: NCI Yeast Anticancer Drug Screen. Data for the cln2 rad14 strain (AID 165).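 Note: 0% = growth equal to vehicle treated cultures.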 Conditions: S. cerevisiae cln2 rad14 strain, stronger effect = higher value; at 50.0 µM unless noted. The method, boiled down:
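Test compounds were added to cln2 rad14 yeast cultures; inhibition of growth was then determined by comparison with vehicle treatment.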

Experiment [5] in a line: NCI Yeast Anticancer Drug Screen. Data for the bub3 strain (AID 167). The following applies: S. cerevisiae bub3 mutant strain, stronger effect = higher value; at 50.0 µM unless noted. The method, boiled down:
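Growth of a checkpoint-deficient yeast mutant is measured after compound exposure. Values represent inhibition relative to vehicle.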

A short description of experiment [6]: NCI Yeast Anticancer Drug Screen. Data for the mlh1 rad18 strain (AID 175). The following applies: S. cerevisiae mlh1 rad18 strain growth inhibition, stronger effect = higher value; at 50.0 µM unless noted. In a few lines: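 Inhibition values reflect reduced growth of mutant yeast versus vehicle-treated controls following compound exposure; the mutations affect DNA damage repair.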

With `CC(C)Cc1c(C#N)c(C#N)c(N)n1Cc1ccccc1`, the growth inhibition in experiment [1] is 3.05%; in experiment [2] it was 11.4%; in experiment [3], -29%; in experiment [4], -12%; in experiment [5], -22.1%; in experiment [6], -36.4%.

On to `COc1ccc2[nH]c3ccccc3c(=O)c2c1`, for which the growth inhibition was 12.6% in experiment [1]; -3.2% in experiment [2]; 8.8% in experiment [3]; -66.4% in experiment [4]; 3% in experiment [5]; -6.65% in experiment [6].

Regarding `COc1ccc(-[n+]2nc(S(=O)(=O)O)c(/C=C/c3ccc(N(C)C)cc3)cc2C#N)cc1`, the growth inhibition in experiment [1] is -13.8%; in experiment [2] it was -9.05%; in experiment [3] it was 20.1%; in experiment [4] it was 6.65%; in experiment [5], 5.85%; in experiment [6], -9.5%.

For the compound `CCOC(=O)O/C(=C\c1ccc(OC)cc1)c1c(OC(=O)OCC)n(C(=O)OCC)c2ccccc12`, the growth inhibition was -13.1% in experiment [1]; -4.3% in experiment [2]; 7% in experiment [3]; 9.95% in experiment [4]; 12.7% in experiment [5]; 4.05% in experiment [6].

With `C/C(=N\NS(=O)(=O)c1ccc(C)cc1)c1cccs1`, the growth inhibition was -3.9% in experiment [1]; 7.1% in experiment [2]; 6.4% in experiment [3]; 4.2% in experiment [4]; 10.2% in experiment [5]; 12.6% in experiment [6].

Regarding `CCO[C@@H]1OC(=O)[C@H]2C(c3ccccc3Cl)=NO[C@@H]12`, the growth inhibition in experiment [1] was -33.1%; in experiment [2], -30.9%; in experiment [3], -13.2%; in experiment [4], -6.65%; in experiment [5], 14.2%; in experiment [6], 0.35%.

Take `Nc1cnccc1N1CCN(c2cccc3ccccc23)CC1`: the growth inhibition in experiment [1] is 99% (active); in experiment [2], 99.3% (active); in experiment [3], 99.2% (active); in experiment [4], 98.8% (active); in experiment [5], 98.4% (active); in experiment [6], 99% (active).

Turning to `O=C(O)CCC1NCCCO1` (stereo not given), the growth inhibition in experiment [1] is 1.85%; in experiment [2], 3%; in experiment [3], 3.7%; in experiment [4], -35.1%; in experiment [5] it was -4.15%; in experiment [6], 0.75%.

Take `OC12c3ccccc3C1CCCCCCCCCC21OCCCO1` (stereo not given): the growth inhibition in experiment [1] is -2.65%; in experiment [2] it was -19.8%; in experiment [3] it was -42.6%; in experiment [4], 6.4%; in experiment [5] it was -30.4%; in experiment [6], -23.6%.

`COc1ccc(C(=O)N2N=C(C)C(C)(C)C2(C)O)cc1` (stereo not given): the growth inhibition in experiment [1] is -7.05%; in experiment [2], -23.1%; in experiment [3] it was -23.6%; in experiment [4] it was 2.5%; in experiment [5] it was -29.8%; in experiment [6], -1.95%.

For the compound `O=C1OC(C2OC(=O)C(=O)C2C2CCCCCCC2=O)C(C2CCCCCCC2=O)C1=O` (stereo not given), the growth inhibition in experiment [1] was 45.5%; in experiment [2], 9.15%; in experiment [3], 29.4%; in experiment [4], 32.9%; in experiment [5] it was 39.2%; in experiment [6], 26.4%.

As to `Cc1ccc(S(=O)(=O)C2OC(CO)C(O)C(O)C2O)cc1` (stereo not given), the growth inhibition in experiment [1] is -11.5%; in experiment [2], -16.6%; in experiment [3], -5.55%; in experiment [4], -21.1%; in experiment [5] it was 14.9%; in experiment [6] it was -6.25%.

`OCc1ccc(Cl)c(Cl)c1`: the growth inhibition is -4.15% in experiment [1]; -11.9% in experiment [2]; 0.1% in experiment [3]; 8.15% in experiment [4]; 2.8% in experiment [5]; 3.3% in experiment [6].

Turning to `O=C(Nc1ccccn1)c1ccccc1Cl`, the growth inhibition in experiment [1] is 1.1%; in experiment [2], 3.1%; in experiment [3], -9.5%; in experiment [4], 4.2%; in experiment [5], -5.9%; in experiment [6], 19.3%.

With `CCN(CC)C(=O)Oc1cccc(NC(=O)OC)c1`, the growth inhibition in experiment [1] was 16%; in experiment [2], 47.2%; in experiment [3] it was 29.4%; in experiment [4], 16.1%; in experiment [5], 49.2%; in experiment [6] it was 33.4%.

On to `CN(C)c1ccc(N)c(N)c1`, for which the growth inhibition in experiment [1] was -13.5%; in experiment [2], -34.8%; in experiment [3], -4.45%; in experiment [4], 12.1%; in experiment [5], 5.95%; in experiment [6], -12.9%.

As for `Cc1cc(=O)[nH]c(NNC(C#N)c2cccc([N+](=O)[O-])c2)n1` (stereo not given), the growth inhibition was -18.5% in experiment [1]; -11.1% in experiment [2]; -31.1% in experiment [3]; -12.8% in experiment [4]; -7.4% in experiment [5]; -39.5% in experiment [6].

As to `CC1(C)CC(=O)C(/C=N/C(=S)Nc2ccc(S(N)(=O)=O)cc2)=C(O)C1`, the growth inhibition in experiment [1] was -41.5%; in experiment [2], -68.5%; in experiment [3] it was -23.8%; in experiment [4], -8.55%; in experiment [5] it was -16.6%; in experiment [6] it was -30.4%.

`COC(=O)C(Cc1ccccc1)N=Cc1c(O)c(O)c(C(C)C)c2cc(C)c(-c3c(C)cc4c(C(C)C)c(O)c(O)c(C=NC(Cc5ccccc5)C(=O)OC)c4c3O)c(O)c12` (stereo not given): the growth inhibition in experiment [1] is 19.7%; in experiment [2], 9.7%; in experiment [3] it was 11.7%; in experiment [4], 17.1%; in experiment [5], 16.1%; in experiment [6], 4.75%.

Turning to `N#C/C=C\c1ccc(-c2cc(C(F)(F)F)cc(C(F)(F)F)c2)o1`, the growth inhibition in experiment [1] is -49%; in experiment [2], -22.6%; in experiment [3] it was -42.5%; in experiment [4] it was 3.65%; in experiment [5], 10.8%; in experiment [6], -57.5%.
